SARS 3CLpro inh – SARS-CoV 3CLpro protease inhibition; recombinant SARS-CoV 3CLpro, quenched FRET peptide cleavage; inhibition, % at 6 µM; 290,000 compounds, 0.14% hits; in the data active = inhibition above about 12%
BoNT-F LC inh – inhibitors of Botulinum neurotoxin F light chain protease | inhibition, % at 10 µM | 360,000 compounds, 0.22% hits | Multiplex microsphere protease cleavage assay, flow cytometry | AID 588497; in the data active = inhibition above about 35%, passing the limit was not always enough; inconclusive = no clear call, values can overlap the other calls; note: plate controls were buffer without enzyme for full effect and enzyme alone for no effect
VHR inh abs – DUSP3 (human) phosphatase inhibition | recombinant VHR phosphatase, pNPP absorbance | inhibition, % at 13.3 µM | 290,000 compounds, 0.52% hits | AID 1654; in the data active = inhibition above about 50%
Target sequence (P51452 whole entry, looked up): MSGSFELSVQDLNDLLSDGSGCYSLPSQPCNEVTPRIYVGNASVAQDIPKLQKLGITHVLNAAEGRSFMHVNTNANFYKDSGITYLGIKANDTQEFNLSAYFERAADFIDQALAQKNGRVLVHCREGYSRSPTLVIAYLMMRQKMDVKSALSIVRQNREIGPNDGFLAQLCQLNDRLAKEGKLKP
Anthrax LF prot – blocks Bacillus anthracis lethal factor protease; multiplex microsphere protease cleavage assay, LF; inhibition, % at 10 µM; 360,000 compounds, 0.12% hits; AID 588501; note: plate controls were buffer without enzyme for full effect and enzyme alone for no effect
Autofluor counter – flagged as autofluorescent in microsphere protease counterscreen; compound autofluorescence counterscreen, microsphere flow cytometry; active compounds read high; fluorescence intensity (concentration not given with the values); 360,000 compounds, 3.1% hits; AID 624483; in the data active = fluorescence intensity above about 16000; inconclusive = no clear call, values can overlap the other calls
BoNT A protease – inhibitors of Botulinum neurotoxin A light chain protease. multiplex microsphere protease substrate cleavage, flow cytometry. inhibition, % at 10 µM. 360,000 compounds, 0.17% hits; note: plate controls were buffer without enzyme for full effect and enzyme alone for no effect
* marks the source's active call; other numbers are inactive results; ? = inconclusive; . = no result given. Compounds with a hit are over-represented: about 3.9% of the library has one in this group of screens. Cut-off read from the data, not from the text of the source, unless noted: active = inhibition above about 30%; inconclusive = no clear call, values can overlap the other calls; inactive = below that.

SMILES | SARS 3CLpro inh | BoNT-F LC inh | VHR inh abs | Anthrax LF prot | Autofluor counter | BoNT A protease
c1ccc(CNc2ncn[nH]2)cc1 | . | 4.0 | . | 3.8 | 2912 | 0.1
CCn1nnc(NC(=O)c2cc3ccccc3o2)n1 | -2.0 | 2.1 | 10.9 | 4.4 | 21445* | 2.2
COc1ccc(CC(NC(C)=O)C(=O)NC2CCN(C(=O)Nc3ccccc3Cl)CC2)cc1OC (stereo not given) | -2.3 | -13.8 | 11.9 | 1.9 | 4418 | -1.2
O=C(COC(=O)c1ccc2ccccc2c1)Nc1ncc(C(F)(F)F)cc1Cl | 4.4 | -3.9 | 2.0 | -2.7 | 2161 | -0.5
COc1ccc(N2CCN(C3CCCN(Cc4ccc(F)cc4Cl)C3)CC2)cc1 (stereo not given) | 1.3 | ? | 51.3* | -1.7 | 3316 | -2.0
O=C1C2C3C=CC(C3)C2C(=O)N1CN(Cc1ccccc1)CN1C(=O)C2C3C=CC(C3)C2C1=O (stereo not given) | -0.7 | -2.1 | 8.1 | -0.6 | 16805* | -0.9
Cc1cc(C(=O)NC(C)C2CCCO2)cs1 (stereo not given) | 7.0 | -2.7 | -0.2 | -1.4 | 16328* | ?
C=CCCC(=O)N1CCC(n2nccc2NC(=O)CCCc2ccccc2)CC1 | 2.6 | 2.7 | -9.1 | -0.5 | 5657 | -0.3
CC(c1ccccc1)C1C(C#N)=C(N)OC2=C1C(=O)CC(C)(C)C2 (stereo not given) | 3.4 | 0.0 | 17.2 | -1.1 | 23366* | -1.6
Cc1ccc(C(C)C)c(OCC(=O)NN=C(CCl)CCl)c1 | 2.5 | . | -6.4 | . | . | .
Cc1sc2ncnc(N3CCC(C(=O)NNC(=O)c4ccccc4Cl)CC3)c2c1C | -0.1 | 2.0 | 53.3* | -0.8 | 5805 | -0.2
CCN1CCN(CCCNC(=O)c2cc3cc4ccc(OC)cc4nc3o2)CC1 | -5.7 | ? | 55.0* | 7.3 | 3045 | 0.9
CCN(CC)C1=CC(=O)OC12CCCCC2 | -7.8 | -1.2 | -8.8 | -4.8 | 22472* | ?
O=C(COC(=O)C(Cc1ccccc1)NC(=O)c1cccs1)NCc1ccccc1 (stereo not given) | . | -8.7 | . | -0.9 | ? | -4.9
CN=C1SC(CC(=O)Nc2cc(Cl)ccc2Cl)C(=O)N1C (stereo not given) | 4.5 | 6.9 | 37.4 | -0.5 | 21833* | 2.5
N/C(=N\OC(=O)C(c1ccccc1)c1ccccc1)c1cccnc1 | 7.7 | -14.9 | 9.6 | -5.1 | 11168 | -0.5
Cc1ccc(-n2nnc3c(=O)n(Cc4cccc(C)c4)cnc32)cc1 | -2.3 | -7.6 | -13.1 | 1.8 | 4333 | -0.4
CC(=O)NCCn1c(SCc2ccc(C)cc2C)nc2ccccc2c1=O | 6.8 | -1.3 | 16.1 | -1.8 | 23483* | -1.7
CCOc1ccccc1NC(=O)Cn1c(=O)oc2ccccc21 | 2.7 | -2.2 | 19.8 | -0.8 | 3298 | -1.0
CCOc1ccccc1NC(=O)NCc1ccccc1F | 0.2 | -0.7 | 16.9 | 0.4 | 3969 | -1.5
CC(=O)c1cccc(NC(=O)CSCc2ccc(Br)cc2)c1 | 0.7 | -2.4 | 12.6 | -3.2 | 10073 | -1.2
COc1ccc(N2CCN(C3CCCN(S(=O)(=O)c4ccc(C)cc4C)C3)CC2)cc1 (stereo not given) | -7.5 | 0.2 | 56.7* | -2.4 | 5897 | 0.0
CCOc1nc(NCCc2ccc(OC)c(OC)c2)nc(NC(C)(C)CO)n1 | 0.8 | -3.6 | 14.4 | -2.4 | 16988* | -1.7
COc1cccc(OCc2nnc(SCC(=O)NCc3ccco3)n2C)c1 | -7.3 | 12.5 | 6.4 | 3.2 | 4250 | 0.9
CC(NS(=O)(=O)c1ccc(Cl)cc1)C(c1cccs1)N1CCN(C)CC1 (stereo not given) | 3.4 | 3.5 | 34.7 | 0.3 | 4037 | 1.0
SMILES | SARS 3CLpro inh | BoNT-F LC inh | VHR inh abs | Anthrax LF prot | Autofluor counter | BoNT A protease
COC(CNC(=O)c1ccc2c(c1)nc(C)n2-c1cccc(F)c1)OC | 6.4 | -4.0 | 27.3 | 1.1 | 21945* | -5.1
CSc1ccccc1NC(=O)Nc1cccc(F)c1 | 2.0 | -2.4 | 4.8 | 0.9 | 2526 | -0.1
CCOC(=O)c1ccc(N2C(=O)c3n[nH]c(C)c3C2c2ccc(OC)cc2)cc1 (stereo not given) | 0.0 | -4.0 | -18.5 | -11.3 | 4388 | -0.5
CSc1ccccc1NC(=O)Nc1ccccc1 | -1.1 | -7.6 | 8.3 | -1.9 | 25193* | ?
O=C1c2ccccc2C(=O)N1CCC(=O)N1CCCc2ccccc21 | -4.8 | 1.9 | -1.9 | -3.9 | 2799 | -0.3
OC[C@@H]1CN(CCc2ccccc2)C[C@H](n2cnc3c(NCc4ccc(F)cc4)ncnc32)O1 | . | -2.5 | . | -0.7 | 3508 | -0.1
Cn1c(SCC(=O)N2CCOCC2)nnc1-c1ccc(Cl)cc1Cl | -3.3 | -3.1 | 25.9 | -5.3 | 23071* | -0.3
Cn1cc(Br)c(C(=O)NC2CCCCCC2)n1 | -5.5 | 2.9 | 12.9 | -0.4 | 5545 | 0.3
Cc1ccccc1S(=O)(=O)Cc1ccc(C(=O)NCCCN2CCN(C)CC2)o1 | -4.2 | -3.9 | -7.7 | -5.4 | 22715* | -2.3
CCC1CCCCN1CCCNC(=O)CCC(=O)N1CC(C)Oc2ccccc21 (stereo not given) | -2.0 | -13.2 | 52.8* | -9.3 | 4752 | -1.5
CCc1ccc(NC(=O)N(C2CCCCC2)C(C)c2cccnc2)cc1 (stereo not given) | 3.1 | -1.9 | 10.8 | -0.3 | 20168* | -1.8
COC(=O)c1cc(N=CC2=C(O)CC(C)(C)CC2=O)cc(C(=O)OC)c1 | -2.5 | 1.2 | 2.6 | 0.9 | 2514 | 0.4
Cc1csc(NC(=O)CSc2nsc(SCC(=O)Nc3nc(C)cs3)c2C#N)n1 | -2.1 | 6.4 | 14.3 | -9.1 | 21632* | ?
CCOc1cc(/C=N\NC(=O)c2ccc(C)nc2)cc([N+](=O)[O-])c1O | 1.8 | -5.5 | 12.0 | -0.7 | 19947* | -1.7
CCOC(=O)c1c(C)[nH]c(C=C2C(=O)CCCC2=O)c1O | 2.7 | -1.0 | -11.7 | -0.1 | 10398 | 1.2
CCN(CC)C(=O)C1=C(C)NC(=S)NC1c1cn(-c2ccccc2)nc1-c1ccc(Cl)cc1 (stereo not given) | -4.8 | -1.8 | 27.3 | -0.6 | 23563* | -0.5
Cc1ccc(C#N)c(SCCN2CCCCC2)n1 | -1.4 | -33.5 | 52.0* | -8.7 | 4781 | -5.7
CC(=O)Nc1cccn(Cc2c(Cl)cccc2Cl)c1=O | 0.9 | -6.3 | 16.6 | -2.6 | 2775 | -0.6
CC(C)Cn1c(N)c(C(=O)COC(=O)C2CC(=O)N(c3ccc4c(c3)OCCO4)C2)c(=O)n(C)c1=O (stereo not given) | . | 3.0 | . | 3.5 | 5170 | 1.4
CCCNC(=O)c1c(N)n(Cc2ccc3c(c2)OCO3)c2nc3ccccc3nc12 | -6.2 | 4.3 | -15.9 | -1.7 | 23041* | 3.7
CCNC(=O)n1nccc1C(C)Oc1ccc(Cl)cc1 (stereo not given) | -0.3 | -1.5 | 48.7 | -1.9 | 21790* | 0.1
CC1(C)CC(NCCN2CCN(C3=CC(=C(C#N)C#N)CC(C)(C)C3)CC2)=CC(=C(C#N)C#N)C1 | 2.2 | -8.1 | 20.1 | -0.2 | 4513 | -0.2
COc1ccccc1Cc1c(-c2ccc(OC)c(OC)c2)nc2cc(C)c(Br)c(C)n12 | . | -0.7 | . | -16.4 | 4221 | 1.6
CN1CCN(C2=CC3=CC(=C(C#N)C#N)CCC3CC2)CC1 (stereo not given) | -50.0 | 12.3 | 2.5 | -0.3 | 17359* | -6.8
CCCN1CCN(C(=O)c2ccc(CS(=O)c3ccc(Br)cc3)o2)CC1 (stereo not given) | . | 4.4 | . | 0.0 | 3980 | 0.1
CCc1nnc(NC(=O)CCc2ccc(C)o2)s1 | 4.8 | -5.0 | 4.2 | -2.9 | 10756 | 0.5
Cc1nnnn1CC(=O)Nc1cccc([N+](=O)[O-])c1 | -6.8 | -6.4 | 21.6 | -5.7 | 4063 | -0.3
Cc1nn(-c2ccccc2)c(C)c1NC(=O)COC(=O)c1cccc(OC(F)F)c1 | . | -3.5 | . | 1.1 | 5741 | 0.8
CCOc1cccc(OCCNC2CCCC2)c1 | 3.2 | 5.2 | 9.0 | 5.2 | 3611 | 0.3
